# Experimental data from PubChem BioAssay (NCATS).
# Results filed as inconclusive are left out. Entries that show only a call come without a potency. The source made the active and inactive calls. The call rests on the fitted dose curve; in most records, active means well fitted inhibition curve with a large enough effect; inconclusive means small, poorly fitted or top-dose-only effect; inactive means no such curve, though single readings can be large or run the other way.
# Experiment: Primary fluorescence-based thiol-reactive (MSTI) qHTS assay for identification of artifact compounds. (AID 1845221); further: nearly all actives have a fitted effect of over 65% in size;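 on activity change, negative = thiol reactive: thiol-reactive compounds lower the probe fluorescence signal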
# Conditions: MSTI thiol-reactivity probe, 1 h; series mostly up to 53.8 µM
# Description: PI: Alexander Tropsha Ph.D.
# UNC Eshelman School of Pharmacy
# University of North Carolina, Chapel Hill, North Carolina
# Hits from high-throughput screening (HTS) of chemical libraries are often false positives due to their interference with the assay detection technology. In response to this problem, we generated the largest publicly available library of chemical liabilities and developed a free webtool to predict HTS artifacts, both of which are described herein. More specifically, we generated, curated, and integrated HTS datasets for thiol reactivity, redox activity, and luciferase (firefly and nano) activity. Using these curated datasets, we developed and validated several Quantitative Structure-Interference Relationship (QSIR) models to predict nuisance behavior. […] These models were employed for virtual profiling of the National Center for Advancing Translational Science's (NCATS) in-house library, and 256 compounds for each assay were selected for the experimental validation of nuisance behavior. The BA for these external predictions ranged from 58 to 78% for compounds within the applicability domains of the models. […] The models developed in this study, along with aggregation models previously developed by our group (SCAM Detective) were implemented in "Liability Predictor," an online tool which may be used as part of chemical library design or for triaging HTS hits. Both the models and the curated datasets are publicly available at https://liability.mml.unc.edu/.
# SEQUENCE No. (e.g., 1, 2, 3, etc.); […] (e.g., Cells, Incubation, Reagent, etc.); VALUE; DESCRIPTION.
# 1; Reagent; 4 uL; […].
# 2; Compounds and control; 16 nL; Kalypsis pin tool (Wako USA) equipped with a 1536-well pin head.
# 4; Detection; Fluorescence, ViewLux microplate reader, 525 nm excitation, 598 nm emission.
# NOTES (numbers refer to Sequence numbers above)
# 1. Assays determining (E)-2-(4-mercaptostyryl)-1,3,3-trimethyl-3H-indol-1-ium (MSTI) reactivity were performed as previously described in the literature with modifications for the quick identification of compounds reacting with thiol. In brief, 4 uL of MSTI or positive control Acetyl-MSTI (final concentrations of 4 uM and 4 uM, respectively) in assay buffer (2% DMSO in 1X PBS pH 7.4) was dispensed into all wells of a 1536-well assay plate (solid-bottom black plate; Greiner Bio One, Monroe, NC).
# 2. A Wako Pin-tool (Wako Automation, Richmond, VA) was used to transfer 16 nL of compounds (consisting of 7-plates in qHTS format, final concentration range 18.3 nM to 114 uM) or control MLS001163887 (final concentration range 1.22 nM to 40 uM).
# 3. Plates were centrifuged (121xg, 15 seconds) and incubated for 1 hour at room temperature protected from light.
# 4. Samples were read for fluorescence (Ex/Em = 525(20)/598(25) nm) on a ViewLux CCD imager (PerkinElmer). Data were normalized to Acetyl-MSTI (0% activity) and MSTI (100% activity) and the resulting percent inhibition data were fitted to a 4-parameter Hill equation using NCATS in-house software.
# Potency means the concentration at half of the fitted maximal effect.
SMILES,Potency,"activity change, negative = thiol reactive"
O=C(O)c1ccc(NC(=O)[C@H](CC2CCCC2)n2cnc(C(F)(F)F)c2)nc1,inactive,
CCNC(=O)C1CC(F)(c2ccc(CN3CCCC3)c(F)c2)C1 (stereo not given),inactive,
C=C[C@@]1(C)CCC2=C([C@H]1OC(C)=O)[C@H](OC(C)=O)CC1[C@](C)(C(=O)OC)CC[C@H](OC(C)=O)[C@]21C (stereo not given in full),inactive,
C/C=C/C=C/[C@@H]1O[C@](O)([C@H](CC)C(=O)NC/C=C/C=C(\C)[C@@H](OC)[C@@H](C)[C@@H]2O[C@H](/C=C/C=C/C=C(\C)C(=O)c3c(O)ccn(C)c3=O)[C@H](O)[C@@H]2O)[C@H](O)[C@H](O)C1(C)C,,94.3% [at 11.5 µM] (inactive)
CC1CCCCCCCc2cc(O)cc(O)c2C(=O)O1 (stereo not given),26.7 µM (active),
C[C@@H]1C[C@@H](O)[C@@]23CO[C@]2(CO)C[C@@H](O)CC3[C@@]12CC(c1ccoc1)OC2=O (stereo not given in full),6.56 µM (active),
C/C=C1/[C@H](O[C@@H]2O[C@H](CO)[C@@H](O)[C@H](O)[C@H]2O)OC=C2C(=O)O[C@@H]3C[C@@H](C(C)CO)[C@H](COC(=O)C[C@H]21)[C@H]3C (stereo not given in full),inactive,
CC(=O)O[C@@H]1[C@H](O[C@@H]2OC[C@](O)(CO)[C@H]2O)[C@@H](O[C@@H]2O[C@@H](C)[C@H](O)[C@@H](O[C@@H]3O[C@H](CO)[C@@H](O)[C@H](O)[C@H]3O)[C@H]2O)[C@H](OC(=O)[C@]23CCC(C)(C)C[C@H]2C2=CCC4[C@@]5(C)C[C@H](O)[C@H](O[C@@H]6O[C@H](C(=O)O)[C@@H](O)[C@H](O)[C@H]6O)[C@@](C)(C(=O)O)C5CC[C@@]4(C)[C@]2(C)CC3)O[C@@H]1C (stereo not given in full),,238% [at 11.5 µM] (inactive)
C=C1CC2C3(C)C(O)CC(=O)C(C)(C)C3C(O)C(OC(C)=O)C2(C)C2C(=O)OC(C)(C(=O)OC)C(=O)C12C (stereo not given),inactive,
O=C(O)CCc1c(C(=O)O)[nH]c2cc(Cl)cc(Cl)c12,inactive,
CC(C)=CC[C@H]1O[C@]2(O)C([C@H]3CCC4[C@@]5(C)CC[C@H](O[C@@H]6O[C@H](CO)[C@H](O)[C@H](O[C@@H]7O[C@H](CO)[C@@H](O)[C@H](O)[C@H]7O)[C@H]6O[C@@H]6O[C@@H](C)[C@H](O)[C@@H](O)[C@H]6O)C(C)(C)C5CC[C@@]4(C)[C@]3(C)[C@H]2O)[C@@]1(C)O (stereo not given in full),,12.2% [at 11.5 µM] (inactive)
C=CC(C)(O)CC/C=C(\C)C(=O)O[C@@H]1[C@@H](O)[C@H](OC(C)(C=C)CC/C=C(\C)C(=O)O)O[C@H](CO)[C@H]1OC(=O)/C(C)=C/CCC(C)(O)C=C (stereo not given in full),inactive,
CC(C)C1C(OC(=O)/C=C/c2ccccc2)CC2(C)OC2CCC2(C)OC2C1O (stereo not given),inactive,
CC(C)CC(=O)O[C@@H]1O[C@H](CO)[C@@H](O[C@H]2O[C@H](C)[C@@H](N[C@H]3C=C(CO)[C@@H](O[C@H]4O[C@H](CO)[C@@H](O[C@H]5O[C@H](CO)[C@@H](O[C@H]6O[C@H](CO)[C@@H](O)[C@H](O)[C@H]6O)[C@H](O)[C@H]5O)[C@H](O)[C@H]4O)[C@H](O)[C@H]3O)[C@H](O)[C@H]2O)[C@H](O)[C@H]1O,,7.36% [at 11.5 µM] (inactive)
Nc1ncnc2c1ncn2[C@H]1O[C@@H](C(=O)N2CCN(CC(=O)Nc3cccc4c3CNC4=O)CC2)[C@H](O)[C@@H]1O,inactive,
C=C(C(=O)O)C1CC(O)C2(C)CCCC(C)(O)C2C1 (stereo not given),11.9 µM (active),
CC1(C(=O)O)CCCC2(C)C3CCC4CC3(CCC12)CC4C(=O)O (stereo not given),inactive,
CC(C)(O)C1CC=C(C(=O)OC[C@H]2O[C@@H](Oc3cc(C(=O)O)cc(O)c3O)[C@H](O)[C@@H](O)[C@@H]2O)CC1 (stereo not given in full),5.19 µM (active),
COc1ccc2[nH]c(S(=O)Cc3ncc(C)c(OC)c3C)nc2c1 (stereo not given),11.9 µM (active),
CCOC(=O)C1=C(N)Oc2ccc(Cl)cc2C1C(C#N)C(=O)OCC (stereo not given),inactive,

SMILES,Potency,"activity change, negative = thiol reactive"
COc1cc(/C=C/C(=O)O[C@H]2[C@H](O)[C@@H](CO)O[C@@]2(CO)O[C@H]2O[C@H](CO)[C@@H](O)[C@H](O)[C@H]2O)cc(OC)c1O,inactive,
COc1cccc(OC)c1-c1nc(C(=O)N[C@@H](CC(C)C)C(=O)O)cn1-c1ccnc2cc(Cl)ccc12,inactive,
CC1(C)CC[C@]2(C(=O)O)CC[C@]3(C)C(=CCC4[C@@]5(C)CC[C@H](O[C@H]6O[C@H](C(=O)O)[C@@H](O)[C@H](O[C@@H]7O[C@H](CO)[C@H](O)[C@H](O)[C@H]7O)[C@H]6O)C(C)(C)C5CC[C@]43C)[C@@H]2C1 (stereo not given in full),,239% [at 11.5 µM] (inactive)
C[C@]1(C2CCCC2)Cc2cc(OCC(=O)O)c(Cl)c(Cl)c2C1=O,inactive,
CC1(C)CC[C@]2(C(=O)O[C@@H]3O[C@H](CO[C@@H]4O[C@H](CO)[C@@H](O)[C@H](O)[C@H]4O)[C@@H](O)[C@H](O[C@@H]4O[C@H](CO)[C@@H](O)[C@H](O)[C@H]4O)[C@H]3O)[C@H](O)C[C@]3(C)C(=CCC4[C@@]5(C)CC[C@H](O[C@@H]6OC[C@@H](O)[C@H](O)[C@H]6O)[C@@](C)(C(=O)O)C5CC[C@]43C)[C@@H]2C1 (stereo not given in full),,59.1% [at 11.5 µM] (inactive)
CC(C)c1ccc2c(c1)C(O)CC1C(C)(CO)CCCC21C (stereo not given),inactive,
CCC(=O)OCC(=O)[C@@]1(OC(=O)CC)[C@@H](C)C[C@H]2[C@@H]3CCC4=CC(=O)C=C[C@]4(C)[C@@]3(F)[C@@H](O)C[C@@]21C,inactive,
C[C@]1(OC(=O)/C=C/c2ccccc2)C[C@@H](O)[C@]2(O)C=CO[C@@H](O[C@@H]3O[C@H](CO)[C@@H](O)[C@H](O)[C@H]3O)[C@@H]21,inactive,
C=C1C[C@H](O)[C@@H](O)[C@@]2(C)C1[C@@H](O)[C@H]1OC(=O)C3[C@@H](C)[C@@H](O)[C@H](O)C2[C@]31C (stereo not given in full),inactive,
O=C(Cc1ccc(Cl)cc1)Nc1cnccc1C(=O)O,inactive,
CC1=CCC[C@@H]2[C@@](C)(CCc3ccoc3)[C@H](C(=O)O)CC[C@@]12C,inactive,
COc1cc(O)cc(C)c1C(=O)OC1C(CO)OC(n2ccc(=O)[nH]c2=O)C1OC(C)=O (stereo not given),9.22 µM (active),
C[C@@H]1O[C@@H](O[C@@H]2[C@@H](O)[C@H](O[C@@H]3[C@@H](O)[C@@H](O)[C@H](O[C@H]4[C@H](OC(=O)[C@]56CCC(C)(C)C[C@H]5C5=CCC7[C@@]8(C)C[C@H](O)[C@H](O[C@@H]9O[C@H](C(=O)O)[C@@H](O)[C@H](O)[C@H]9O)[C@@](C)(CO)C8[C@H](O)C[C@@]7(C)[C@]5(C)C[C@H]6O)O[C@@H](CO)[C@@H]4O)O[C@H]3C)OC[C@H]2O)[C@H](O)[C@H](O)[C@H]1O (stereo not given in full),,382% [at 11.5 µM] (inactive)
C/C(=C\CO)CC/C=C(\C)C(=O)O[C@@H]1O[C@H](CO)[C@@H](O)[C@H](O)[C@H]1O,inactive,
C/C=C/C1OC2=C(C(=O)OC2(C)O)C(O)C1O (stereo not given),inactive,
CCC(C)(C)C1CCc2c(sc(NC(=O)c3ccc(Br)cc3)c2C#N)C1 (stereo not given),inactive,
CC1(C)CC[C@]2(C(=O)O[C@@H]3O[C@H](CO[C@@H]4O[C@H](CO[C@@H]5O[C@H](CO)[C@H](O)[C@H](O)[C@H]5O)[C@@H](O)[C@H](O)[C@H]4O)[C@@H](O)[C@H](O[C@@H]4O[C@H](CO)[C@@H](O)[C@H](O)[C@H]4O)[C@H]3O)[C@H](O)C[C@]3(C)C(=CCC4[C@@]5(C)CC[C@H](O[C@@H]6OC[C@@H](O)[C@H](O)[C@H]6O)[C@@](C)(C(=O)O)C5CC[C@]43C)[C@@H]2C1 (stereo not given in full),,27.9% [at 11.5 µM] (inactive)
C=C1CCC2C(C)(C)CCC[C@]2(C)[C@H]1CC/C(C)=C/C(=O)O (stereo not given in full),inactive,
COc1cc(/C=C/C(=O)O[C@@H]2C[C@@](O)(C(=O)O)C[C@@H](O)[C@@H]2O)ccc1O,6.56 µM (active),
CC1=C2C[C@@]3(C)[C@@H](CCC[C@@H]3C)C[C@@]2(O)OC1=O,inactive,
